Test results taken from PubChem BioAssay (Tox21).
Results filed as inconclusive are left out. Entries that show only a call come without a potency. Unmarked numbers belong to inactive results. Calls of active or inactive are those of the source. The call rests on the fitted dose curve; in most records, active means well fitted cell-killing curve with a large enough effect in the repeat runs; inconclusive means weak or mixed curves, or effect the other way; inactive means flat fitted curve, though single readings scatter.

assay: cAMP Responsive Elements (CRE) small molecule agonists, cell-based qHTS assay: qHTS cell viability counter screen (AID 2060914); settings: CRE-bla HEK293T viability, CellTiter-Glo luminescence, 5 h; series mostly up to 92.4 µM; further: nearly all actives have a fitted effect of over 50% in size
How it was run: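 Cytotoxicity was measured as ATP luminescence (CellTiter-Glo, 30 min at room temperature) in the same wells as the CRE-bla FRET read-out. HEK293T CRE-bla cells had 3 h compound exposure at 37C/5% CO2.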

| Compound | Potency | activity change, negative = cytotoxicity |
| --- | --- | --- |
| CC(=O)Oc1cccc(C)c1 | inactive |  |
| Cc1ccc2nc(-c3ccc(N)cc3)sc2c1S(=O)(=O)O | inactive |  |
| OC1CCCCC1c1ccccc1 (centres undefined) | inactive |  |
| CN(C)CCOCCN(C)C | inactive |  |
| Nc1ccc2c(c1)C(=O)c1ccccc1C2=O | inactive |  |
| Cc1cc(O)c2c(c1)C(=O)c1cc(O)cc(O)c1C2=O | inactive |  |
| CC1(C)C(C=C(Cl)Cl)C1C(=O)OCc1cccc(Oc2ccccc2)c1 (centres undefined) | inactive |  |
| CC(CCc1ccccc1)NCC(O)c1ccc(O)c(C(N)=O)c1 (centres undefined) | inactive |  |
| O=C=NC1CCC(CC2CCC(N=C=O)CC2)CC1 (centres undefined) | inactive |  |
| CCN(CC)c1ccc2c(-c3ccccc3C(=O)O)c3ccc(=[N+](CC)CC)cc-3oc2c1 | inactive |  |
| CC(=O)NCCCS(=O)(=O)O | inactive |  |
| Nc1nc(-c2ccccc2)c(Br)c(=O)[nH]1 | inactive |  |
| CC1CCC(C(C)C)C(O)C1 (centres undefined) | inactive |  |
| Cc1cccc2c1ccc1ccccc12 | inactive |  |
| C=C(C)c1ccccc1 | inactive |  |
| CN1CCCC1 | inactive |  |
| C[C@@H]1CN(c2c(F)c(N)c3c(=O)c(C(=O)O)cn(C4CC4)c3c2F)C[C@H](C)N1 |  | -0.413% [at 18.9 µM] |
| O=S(=O)(O)CO | inactive |  |
| CC(C)c1ccc2ncccc2c1 | inactive |  |
